Potency data for 102 compounds are collected here from PubChem BioAssay AID686978 (National Center for Advancing Translational Sciences (NCATS), 2013).

SMILES strings stand for the structures. In all, about 420,000 compounds went through this assay and about 64,000 (15%) were called active. Roughly 27% stayed inconclusive and do not appear here. The call rests on the fitted dose curve; in most records, active means well fitted inhibition curve with a large enough effect; inconclusive means small, poorly fitted or top-dose-only effect; inactive means flat fitted curve, though single readings scatter. Only a sample is shown. Entries that show only a call come without a potency.
Potency means the concentration at half of the fitted maximal effect.

A short description of this assay: qHTS for Inhibitors of human tyrosyl-DNA phosphodiesterase 1 (TDP1): qHTS in cells in absence of CPT. Further: nearly all actives have a fitted effect of over 55% in size. As to conditions: DT40 Tdp1-/- hTDP1 cells, no CPT, ATP luminescence, 48 h; activity change, negative = growth inhibition: at 46.2 µM (top of the series). Put shortly: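 Cells were dispensed at 400 per well, compounds added by pin tool, plates incubated ≥48 hr at 37 °C, then CellTiter-Glo added for 30 min at room temperature before luminescence reading. Line: DT40 Tdp1-/- complemented with hTDP1; camptothecin omitted.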
For orientation: Quantitative high-throughput screening tests each substance at several concentrations.
On to `CC(=O)Nc1ccc(NC(=O)CN2C(=O)COc3ccc(S(=O)(=O)N4CCCCC4)cc32)cc1`, for which the Potency result was “inactive”.
In the case of `COCCN(C(=O)CSCc1ccc(C)cc1)c1c(N)n(CC(C)C)c(=O)[nH]c1=O` it was “inactive”.
In the case of `C/C=C/NNC(=O)Cc1ccc(OC)cc1`, the Potency is 5.62 µM (active).
In the case of `O=C(NC1CCCCC1)c1cc([N+](=O)[O-])ccc1N1CCOCC1` it was “inactive”; in that of `CCc1nccn1CCC(=O)N1CCCC(N2CCN(c3ccccc3F)CC2)C1` (configuration not stated), “inactive”; in that of `CC(O)c1nc2c(c(=O)n(C)c(=O)n2C)n1C` (configuration not stated), “inactive”.
The entry for `Cc1nc2ccccc2c(=O)n1Cc1ccc([N+](=O)[O-])cc1` is “inactive”.
Consider `O=c1o[nH]c(-c2ccccc2)c1N=Nc1c(F)cccc1Cl`, for which the Potency entry was “inactive”.
The entry for `COC(C(=O)NCc1ccccc1C)c1ccccc1` (configuration not stated) is “inactive”.
In the case of `COc1ccc(N(CCC#N)S(=O)(=O)c2ccc(Cl)cc2)cc1` it was “inactive”; in that of `COc1ccc(CC(=O)Nc2ccc(-c3nnc(-c4ccc(C)cc4)o3)cc2)cc1`, “inactive”.
In the case of `CCCn1c(N)c(C(=O)CSc2nnc(Cc3cccs3)n2C2CC2)c(=O)[nH]c1=O` it was “inactive”; in that of `Cn1nnnc1SCCNCc1ccc(Cl)c(Cl)c1`, “inactive”.
For the compound `N#C[C@]1(S(=O)(=O)c2ccccc2)C[C@@H]2ON=C(c3cccc(Br)c3)[C@@H]2C1`, the Potency was 6.51 µM (active).
For the compound `CC(C)(C)c1ccc(SCCc2ccncc2)cc1`, the Potency was 16.4 µM (active).
In the case of `COc1ccc(CN2CN(C(C)C)CSC2=S)cc1` it was 3.26 µM (active); in that of `NC(=O)C1(Nc2ccc(-c3ccccc3)cc2)CCCC1`, “inactive”.
The entry for `Cn1c(N)cc(-c2ccc(F)cc2)c(C#N)c1=O` is “inactive”; for `COc1ccc(S(=O)(=O)Nc2ccc3oc(C)c(C(C)=O)c3c2)cc1` it is 5.17 µM (active); for `COc1ccc(CCc2nnc(CCC(=O)NCc3cnn(-c4ccccc4C)c3)o2)cc1` it is “inactive”.
The entry for `COc1cccc(NC(=O)COc2cc(C)cc3oc(=O)cc(C)c23)c1` is “inactive”.
Consider `O=C(Nc1cc(-c2nc3ccccc3o2)ccc1Cl)c1cc([N+](=O)[O-])ccc1N1CCOCC1`, for which the Potency entry is “inactive”.
`COCCN1C2=C(COC(C)(C)C2)C(=S)NC1c1ccccc1` (configuration not stated): the Potency entry was “inactive”.
As for `CC(C)CCNC(=O)CCNS(=O)(=O)c1ccc(Cl)cc1`, the Potency result is “inactive”.
In the case of `Clc1ccc2nc(-c3ccccc3)nc(C(Cl)Cl)c2c1` it was 0.366 µM (active); in that of `Nc1nnnn1/N=C/c1cccc(Br)c1`, “inactive”; in that of `COC(=O)Cc1nc2ccccc2[nH]1`, “inactive”.
In the case of `O=C(Nc1ccc(OC(F)(F)F)cc1)c1ccc2c(c1)no[n+]2[O-]` it was 3.66 µM (active); in that of `CCC(C)NC(=O)Cn1nc(C(F)(F)F)c2c1CCC2` (configuration not stated), “inactive”.
The entry for `CCOC(=O)c1ccc2c(c1)nc(SCC(=O)NC(C)C)n2CC` is “inactive”; for `CC1CCN(S(=O)(=O)c2ccc(S(=O)(=O)NCc3cccnc3)cc2)CC1` it is “inactive”; for `Cc1ccc(C(=O)N2CCC(n3nccc3NC(=O)Nc3cccc(F)c3)CC2)cn1` it is “inactive”.
Take `Cc1cc(=O)c2ccc(NC(=O)c3ccccc3)cc2[nH]1`: the Potency entry is “inactive”.
`O=C(O)c1ccc2c3c(cccc13)C(=O)N(OS(=O)(=O)c1ccccc1)C2=O`: the Potency entry was “inactive”.
The entry for `COc1ccc(-c2cc(=O)c3c(O)cc(O[C@@H]4O[C@H](CO[C@@H]5O[C@@H](C)[C@H](O)[C@@H](O)[C@H]5O)[C@@H](O)[C@H](O)[C@H]4O)cc3o2)cc1O` is “inactive”; for `CCOc1ccc(-n2c(SCC(=O)NCc3ccccc3)nc3n[nH]c(C)c3c2=N)cc1` it is 7.31 µM (active).
In the case of `COc1ccc(Br)cc1/C=N/NC(=O)c1cccc(S(=O)(=O)N2CCOCC2)c1` it was “inactive”; in that of `Cc1ccc(C(=O)NNC(=O)CSc2nnc3ccccn23)cc1`, “inactive”.
With `COc1ccc(C(=O)Oc2cc(/C=N/NS(=O)(=O)c3ccc(C)cc3)ccc2OC)cc1`, the Potency result was “inactive”.
The entry for `Cc1cccc2c3c(ccc12)C1=C(C(=O)C3=O)C(C)CO1` (configuration not stated) is “inactive”; for `COC(=O)c1cc(=O)n(-c2c(Cl)cc(C(F)(F)F)cc2Cl)[nH]1` it is “inactive”.
In the case of `O=C(NCCCN1CCCCCC1)C1CC(=O)N(C2CCCC2)C1` (configuration not stated) it was “inactive”; in that of `CC(C)Cc1nn2c(=O)cc(O)nc2s1`, “inactive”.
In the case of `C/C(=N\NC(=O)Cc1ccccc1[N+](=O)[O-])c1cccnc1` it was “inactive”; in that of `CCOc1cc(/C=N/NC(=O)c2ccncc2)cc(Br)c1O`, “inactive”; in that of `Cc1cc(NC(=O)CS(=O)(=O)c2cn(C)c3ccccc23)no1`, “inactive”.
For `O=C(Nc1ccccc1N1CCOCC1)c1ccncc1`, the Potency entry was “inactive”.
The entry for `O=C(COc1ccccc1)NCCc1nc2ccccc2[nH]1` is “inactive”.
In the case of `CC(C)=CCN1CCN(Cc2cc3ccccc3[nH]2)CC1CCO` (configuration not stated) it was “inactive”; in that of `O=C(NCc1cc(F)cc(C(F)(F)F)c1)C1CCC(=O)N(C2CCCC2)C1` (configuration not stated), “inactive”.
In the case of `Cc1cc(Br)ccc1NC(=O)C1CCCO1` (configuration not stated) it was “inactive”; in that of `CCn1c(CNC(=O)c2ccco2)nnc1SCC(=O)Nc1cccc(F)c1`, “inactive”.
Consider `Cc1cc(C)c(C#N)c(SCS(=O)c2ccc(C(C)(C)C)cc2)n1` (configuration not stated), for which the Potency result is “inactive”.
In the case of `CC(C)Cn1cnc2c1c(=O)n(CC(=O)NN)c(=O)n2Cc1ccccc1` it was “inactive”; in that of `CN(C)CCN(C(=O)C1=COCCO1)c1nc2ccc(Cl)cc2s1`, “inactive”; in that of `O=C(c1nnc(-c2ccc(Cl)cc2)o1)C1CCCC1`, “inactive”.
For `CCCn1c(=O)c2[nH]c(C3CCCC3)nc2n(CCC)c1=O`, the Potency result was “inactive”.
On to `C=CCC(NC(=O)Cc1ccccc1)C(=O)NCCC` (configuration not stated), for which the Potency entry is “inactive”.
The entry for `COc1ccc(-c2nn3c(-c4ccc(OC)cc4)nnc3c3ccccc23)cc1` is “inactive”.
The entry for `Cc1c(Cl)cccc1NC(=S)NCc1ccc2c(c1)OCO2` is “inactive”.
In the case of `O=C(CNCCO)NC12CC3CC(CC(C3)C1)C2` it was “inactive”.
`c1cncc(-c2nnc3n2C2(CCCCC2)Cc2ccccc2-3)c1`: the Potency result was “inactive”.
In the case of `COCC(=O)N(C)C[C@H]1Oc2cc(Br)ccc2S(=O)(=O)N([C@H](C)CO)C[C@H]1C` it was “inactive”; in that of `Cc1noc(C)c1C(=O)OC(C)C(=O)Nc1ccc2c(c1)OCO2` (configuration not stated), “inactive”.
In the case of `CC(=O)c1nnn(-c2ccc(Cl)cc2C#N)c1C` it was “inactive”; in that of `COc1ccc(NC(=O)CNC(=O)Cn2ccc3ccccc3c2=O)c(OC)c1`, “inactive”; in that of `CCC(O)C1CCN(Cc2cn(-c3ccc(OC)cc3)nc2-c2cccc(F)c2)CC1` (configuration not stated), 20.6 µM (active).
For `COc1ccc(C(=O)CSc2nc(C)cc(C)n2)cc1[N+](=O)[O-]`, the Potency entry is “inactive”.
The entry for `COC(=O)CC1=NN(c2ccccc2)C(=O)C1` is “inactive”; for `CCCc1ccc(C(=O)[C@@H]2[C@@H](C(C)=O)N3c4ccc(F)cc4C=C[C@@H]3[C@@]23C(=O)Nc2ccccc23)cc1` it is 18.4 µM (active).
For the compound `CCCCN(C=O)c1c(CC)nc2c(OCc3ccccc3C(=O)OC)cccn12`, the Potency is 20.6 µM (active).
As to `CCOC(=O)c1cccc(NC(=O)CCOc2ccccc2)c1`, the Potency entry was “inactive”.
In the case of `O=C(NCCc1ccccc1)C1CC1` it was “inactive”.
In the case of `O=Cc1ccc(OCc2cn3ccccc3n2)cc1` it was “inactive”; in that of `Cc1ccc(S(=O)(=O)n2nc(C)c(S(=O)(=O)N3CCCCCC3)c2C)cc1`, “inactive”.
In the case of `CCOc1ccc(N/C=C/C(=O)c2cc(OC)c(OC)c(OC)c2)cc1` it was 6.51 µM (active); in that of `COc1ccc(-c2cc(C(=O)NCCCN3CCOCC3)no2)cc1`, “inactive”.
Take `CCn1cc(CN2CCC(n3nccc3NC(=O)CCCc3ccccc3)CC2)c(C)n1`: the Potency entry was “inactive”.
In the case of `COc1ncnc2sc3c(c12)CCCC3` it was “inactive”.
Turning to `O=C(O)c1ccccc1C(=O)NC1=NN(c2ccccc2)CC1`, the Potency result was “inactive”.
The entry for `COc1ccc(OC)c(S(=O)(=O)NCCC(C)C)c1` is “inactive”; for `CCOc1ccc(C(=O)c2cn(Cc3ccccc3OC)c3ccc(F)cc3c2=O)cc1` it is 20.6 µM (active).
With `Cc1ccc(N(Cc2cc3ccccc3[nH]c2=O)C(=O)c2cccs2)cc1`, the Potency was 14.6 µM (active).
In the case of `CCOC(=O)Cc1cc(=O)[nH]c(=O)[nH]1` it was “inactive”; in that of `CCOc1ccc(CN(Cc2ccco2)S(=O)(=O)c2ccc(-n3cnnn3)c(OC)c2)cc1`, 16.4 µM (active).
Consider `O=C(NCCO)C(=O)NCC(c1ccc2c(c1)OCO2)N1CCN(c2ccc(F)cc2)CC1` (configuration not stated), for which the Potency result was “inactive”.
The figure for `COc1ccccc1/C=C/C1=NC(=C\N(C)C)/C(=O)O1` is 20.6 µM (active).
In the case of `COc1ccc(CCNC(=O)c2cc(-c3ccc4c(c3)OCO4)on2)cc1OC` it was “inactive”; in that of `CCOc1ccc(/C(O)=C2\C(=O)C(=O)N(c3ccc(OC)cc3)C2c2ccccc2[N+](=O)[O-])cc1` (configuration not stated), “inactive”.
The figure for `CC(C)Cn1c(CN(Cc2ccccc2)Cc2ccccc2)nc2c1c(=O)n(C)c(=O)n2C` is 14.6 µM (active); for `CCCCSc1nnc(-c2ccc(NC(=O)CC)cc2)n1C` it is “inactive”; for `Cc1ccc(CNC(=O)Nc2nnc([C@H]3C[C@H](O)[C@@H](CO)O3)s2)cc1` it is “inactive”.
As for `O=C(Nc1ccc(S(=O)(=O)N2CCOCC2)cc1)c1ccc2ncsc2c1`, the Potency result was “inactive”.
Turning to `Cc1ccc(C)c(N2CCN(C(=O)Cc3c(C(=O)O)c(C)cn3C)CC2)c1`, the Potency entry is “inactive”.
The figure for `CCc1ccc(N(CC(=O)Nc2sc3c(c2C(=O)OC)CCCC3)S(C)(=O)=O)cc1` is 23.1 µM (active); for `COc1ccccc1NC(=O)c1oc2ccccc2c1NC(=O)COc1ccccc1OC` it is “inactive”; for `Cc1csc2nc(O)c(C(=O)NCCN3CCOCC3)c(=O)n12` it is “inactive”.
The entry for `C[C@H]1CN([C@@H](C)CO)S(=O)(=O)c2ccc(-c3cccc(F)c3)cc2O[C@@H]1CN(C)C` is “inactive”.
For `CC(C)Oc1ccc(C(=O)NCC(=O)Nc2ccc3c(c2)CCC3)cc1`, the Potency entry is “inactive”.
In the case of `Cc1ccc(NC(=O)c2ccc(Cl)nc2)cc1S(=O)(=O)N1CCOCC1` it was 8.2 µM (active); in that of `Cc1cccc(NC(=O)CSc2nc3c(c(=O)[nH]2)CCC3)c1C`, “inactive”.
In the case of `O=C(O)Cc1ccc(-c2ccccc2)cc1` it was “inactive”.
